# In PubChem BioAssay AID445 (National Center for Advancing Translational Sciences (NCATS), 2006):
# Screen size: about 110,000 compounds; about 40 (0.04%) were called active. Roughly 22% stayed inconclusive and do not appear here. Many of the other results were omitted from the sample, so actives are more common in it than they were. Unmarked numbers belong to inactive results. The call rests on the fitted dose curve; in most records, active means well fitted curve in the direction sought with a large enough effect in the signal ratio (not every such curve was filed as active); inconclusive means small, poorly fitted or top-dose-only effect, or a change in a side signal; inactive means flat fitted curve, though single readings scatter; the % refers to the signal ratio.
# Assay: IkB Signaling;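 on IkBa stabilization activation: 0% = basal untreated cells and 100% = reference inhibitor full response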
# Conditions: ABC-DLBCL IkBa-CBG/CBR dual luciferase ratio, 4 h; series mostly up to 57.1 µM; IkBa stabilization activation: at the top concentration
# Excerpt: NIH Molecular Libraries Screening Centers Network [MLSCN]
# NIH Chemical Genomics Center [NCGC]
# Nuclear factor kappa-B (NF-kappa-B) plays an important role in normal B cell development and survival. Diffuse large B cell lymphoma (DLBCL) is the most commonly observed type of non-Hodgkin's lymphoma. Gene expression analysis has identified an activated B cell-like subtype of DLBCL (ABC-DLBCL) which expresses known NF-kappa-B target genes. […] However, targets upstream of IKK have been largely unexplored and so nodes upstream of IKK in the NF-kappa-B pathway remain untested due to the lack of chemical probes.
# A cell-sensor assay for I-kappa-B-alpha stabilization was developed with NIH investigator Dr. R. Eric Davis in Dr. Louis M. Staudt's laboratory. The assay uses green (CBG68) and red (CBR) emitting beetle luciferases [Chroma-Glo(TM) developed by Promega Corp.] where the green luciferase is fused to I-kappa-B-alpha and the red luciferase is present in its native state. Both luciferase genes are stably present in the OCI-Ly3 human ABC DLBCL cell line, but their expression is under the control of tetracycline-inducible promoters. Following the addition of doxycycline to induce expression of the luciferases, the green luminescence in control cultures rises only slowly because the CBG fusion partner I-kappa-B-alpha is targeted by IKK activity for rapid degradation. In contrast, green luminescence rises rapidly in the presence of proteasome inhibitors or IKK inhibitors. The rise in red luminescence of CBR is not affected by proteasome or IKK inhibitors, and serves as normalization for cell number and nonspecific effects. Compounds were screened as a concentration-titration series that ranged from 57 uM to 0.7 nM.
# NCGC Assay Protocol Summary:
# Cells were seeded in 1536-well plates at 5000 cells/3ul in IMDM medium containing 0.5% FBS, w/o phenol red, L-glutamine, 25 mM HEPES, 3 mg/ml sodium bicarbonate. After centrifugation for 1 min. at 1000 rpm, 23 nl of compounds or DMSO were delivered to each well using a pin tool. Then 1ul 80ng/ml doxycycline was dispensed into white solid 1536-well plates and the plates were incubated at 37C/5% C02 in a cell incubator for 4 hrs. Then 4 ul Chroma-Glo luminescent substrate mix (Promega) was added to each well. The plate was incubated at R.T. for 10-15 min. The plates were measured on a ViewLux plate reader for green luminescence (540/20 nm filter) and red luminescence (618/8 nm filter). The green and red luminescent signals were corrected for red and green luminescence filter overlap using previously determined filter calibration constants (determined using the procedure outlined in the Promega Technical Manual). The %Activity was determined from the ratio of corrected green/red luminescent values. Green luminescent and ratio %Activity was determined by normalizing to the difference in signal between basal cells (0% Activity) and cells incubated with 10 uM of the proteasome inhibitor MG-132 (100% Activity). Red luminescent %Activity was normalized to the difference between red luminesence in basal cells (0%Activity) and zero luminescence (-100% Activity).
# Concentration-response curves were fitted to the signals arising from the green luminescence (I-kappa-B-alpha-luciferase fusion; IkB-luc) and the red luminescence (unfused luciferase; luc) as well as the calculated ratio. The concentration-effect curves were then classified based on curve quality (r2), response magnitude and degree of measured activity. Compounds were then categorized based on their concentration-response curves for all three datasets (Ikb-luc, luc and ratio).
# Keywords: IKK, I-kappa-B, IkB, IkBa, cytotoxicity, luminescence, MLSMR, MLSCN, NIH Roadmap, qHTS, NCGC
# Potency means the concentration at half of the fitted maximal effect.
Structure (SMILES),IkBa stabilization activation,Potency
COCCCNC(=O)c1c(NC(=O)c2cc(=O)c3cc(C)c(C)cc3o2)sc2c1CCCC2,-1.3%,
Cc1ccccc1CNC(=O)CCCn1nc(C)c2sc3ccccc3c2c1=O,-0.00104%,
COc1cc(NC(=O)Cn2nc(-c3ccc(C)c(C)c3)ccc2=O)cc(OC)c1,-1.19%,
Cc1ccc(NC2=C(c3ccc(C(F)(F)F)cc3)C(=O)c3ccccc32)cc1F,6.11%,
Cc1ccccc1-c1nc(CS(=O)(=O)CC(=O)NC(C)c2ccccc2)c(C)o1 (configuration not stated),-1.28%,
COc1ccc(CNc2nc(-c3ccc(Cl)cc3)cc(C(F)(F)F)n2)cc1,-1.22%,
CCCOc1ccc(CNC(=O)C2CCN(c3nn4c(=O)cc(C)nc4s3)CC2)cc1,-0.122%,
O=C(CCn1c(=O)c2ccccc2n(Cc2ccc(Cl)cc2)c1=O)NCc1ccc2c(c1)OCO2,-0.548%,
CCCC(=O)N1CCN(c2nc3c(OC)ccc(C)c3s2)CC1,-4.62%,
Cc1ccc(NC(=O)c2oc3ccccc3c2NC(=O)Cc2cccs2)cc1,0.174%,
O=C(CS(=O)(=O)c1cccc2nsnc12)N1CCN(c2cccc(Cl)c2)CC1,0.629%,
CCc1cc2c(cc3c(=O)n(CC(=O)N4CCN(c5cc(Cl)ccc5C)CC4)ncn32)s1,-1.17%,
Cc1ccc(NC(=O)Cn2nnc3sc4c(c3c2=O)CCC(C)C4)cc1 (configuration not stated),-2.75%,
Cc1cccc(NC(=O)CSc2nc(-c3ccco3)cc(C(F)(F)F)n2)c1C,1.98%,
COc1ccc(N2CCN(C(=O)c3ccc4c(Cl)c5c(nc4c3)CCCC5)CC2)cc1,0.102%,
COc1ccc(C)cc1-n1c(-c2ccc(C)cc2)cc2c1CC(C)(C)CC2=O,1.22%,
Cc1ccc2nc(-c3ccc(C)c(NC(=O)Cc4ccccc4)c3)oc2c1,-2.33%,
CCOC(=O)c1c(NC(=O)/C=C/c2ccc(OC)cc2)sc2c1CCC(C)C2 (configuration not stated),1.01%,
Cc1cccc(Nc2cc(C)nc(-n3nc(C)cc3C)n2)c1,-1.06%,
COc1ccccc1-c1noc(-c2ccc(NCc3ccccc3)c([N+](=O)[O-])c2)n1,-0.999%,
Cc1ccc(F)cc1S(=O)(=O)N1CCC(c2nc3ccccc3s2)CC1,1.9%,
CCN(CC)CCNC(=O)CN1N=C(c2ccc(OC)cc2)CCC1=O,-1.9%,
CCN(CC)c1ccc(NC(=O)Cn2nc3c(cc2=O)CCCC3)c(C)c1,2.3%,
CCOc1ccccc1C(=O)NC1(C(F)(F)F)C(=O)Nc2c1c(=O)[nH]c(=O)n2-c1ccc(F)cc1 (configuration not stated),-1.66%,
Cc1cc(C)cc(NC(=O)c2cnc3sc(N4CCCC4)nn3c2=O)c1,-3.48%,

Structure (SMILES),IkBa stabilization activation,Potency
O=C1C(c2[nH]c3ccccc3c2O)=Nc2ccccc21,,2510 nM (active)
COc1cccc(NC(=O)CN2C(=O)c3ccccc3Sc3ncccc32)c1,4.99%,
CCOc1ccc2nc(N3CCCC(C(=O)Nc4cc(C)ccc4C)C3)sc2c1 (configuration not stated),-0.374%,
Cc1ccc(Cl)cc1NC(=O)C(C)n1nnc2sc(-c3ccccc3)cc2c1=O (configuration not stated),-1.77%,
Cc1cccc(Cc2c(C)nc3nc(SCc4ccccc4Cl)nn3c2C)c1,2.23%,
COc1cc(NC(=O)NCC2CCN(Cc3ccc(C)cc3)CC2)cc(OC)c1OC,2.66%,
CCN(CCCNC(=O)c1c(C)oc2ncn(CC(C)C)c(=O)c12)Cc1ccccc1,1.93%,
Cn1c(=O)oc2cc(S(=O)(=O)CCC(=O)NCCc3ccc(Cl)cc3)ccc21,-1.07%,
COc1ccc(C)cc1NC(=O)C(=O)NCCc1sc(-c2cccc(C)c2)nc1C,-0.998%,
CCc1ccccc1NC(=O)c1ccc2c(c1)CCN2S(C)(=O)=O,1.19%,
CCOc1ccc(NC(=O)Cn2c(C)ccc(C#N)c2=O)cc1,-1.37%,
COc1ccc(C2NC(=O)N(C)C3=C2C(=O)N(c2ccc(C(=O)O)cc2)C3)cc1 (configuration not stated),-0.8%,
O=C(NCCc1ccccc1)c1ccc2c(c1)N(Cc1ccccc1)C(=O)c1ccccc1S2(=O)=O,-2.13%,
O=C1Cc2cc(S(=O)(=O)Nc3ccc(OC(F)(F)F)cc3)cc3c2N1CCC3,6.23%,
Cc1ccc(CNC(=O)CCC(=O)N2Cc3ccccc3Oc3ncccc32)cc1,2.77%,
Cc1ccccc1OCC(=O)Nc1c(C(=O)Nc2ccccc2F)oc2ccccc12,-0.867%,
O=C(Nc1cccc2cccnc12)c1cccc2c(Br)cccc12,-3.7%,
COCCn1c(CCC(=O)Nc2cc(C)ccc2C)nc2cccnc21,1.81%,
CCOc1ccc(N(CC)S(=O)(=O)N2CCCC(C(=O)NCc3ccc(Cl)cc3)C2)cc1 (configuration not stated),0.399%,
Cc1ccc(S(=O)(=O)N2CCc3cc(C(=O)Nc4ccc(Cl)cc4C)ccc32)cc1,-1.18%,
CCc1ccccc1OCCSc1nc(-c2cccs2)nc2cc(=O)[nH]n12,0.201%,
Cc1cc(OCC(=O)NCC2(N(C)C)CCCCC2)cc(C)c1Cl,1.43%,
O=C(NC1CC(=O)N(c2ccc(F)cc2)C1)c1cccs1 (configuration not stated),0.355%,
Cc1cccc(-n2c(SCC(N)=O)nc3c(oc4ccccc43)c2=O)c1,-0.917%,
COc1ccc(-c2nn3c(-c4ccc(OC)cc4)nnc3c3ccccc23)cc1,-0.528%,

Structure (SMILES),IkBa stabilization activation,Potency
CCn1cc(C(=O)N(C)Cc2ccccc2)c(=O)c2cc(S(=O)(=O)N3CCCCCC3)ccc21,1.18%,
CCC(=O)N1CCc2cc(CNC(=O)Nc3ccccc3Cl)ccc21,0.103%,
CCC(=O)N1CCc2cc(S(=O)(=O)NC(Cc3ccccc3)C(=O)NCc3ccccc3)ccc21 (configuration not stated),0.67%,
CCC1CN(S(=O)(=O)c2cc(-c3cc(C)no3)ccc2C)c2cc(C)ccc2O1 (configuration not stated),0.0798%,
CCOC(=O)c1sc(NC(=O)/C=C/c2ccc(C(C)C)cc2)c(C(=O)OCC)c1C,-4.34%,
CCCCNC(=O)c1ccc2c(c1)NC(=O)C(C(C)C)N2 (configuration not stated),-0.449%,
Cc1cc(C)c(NC(=O)Cn2c(SCC(=O)NCc3ccccc3)nc3ccccc32)c(C)c1,-0.55%,
Cc1ccc(N(C)C(=O)C2CCN(S(=O)(=O)c3ccc4c(c3)CCCN4C(=O)C3CCC3)CC2)cc1,2.75%,
CCCSc1nc2sc3c(c2c(=O)n1-c1cccc(Br)c1)CC(C)(C)OC3,1.69%,
COC(=O)c1ccc(NC(=O)CCc2c(C)nn(-c3ccc(N4CCCC4)nn3)c2C)cc1,1.12%,
Cc1ccc(CNC(=O)CSC2=Nc3ccccc3C3=NC(C)C(=O)N23)cc1 (configuration not stated),0.839%,
COC(=O)c1c(NC(=O)c2cc(=O)c3c(C)cc(C)cc3o2)sc2c1CCCC2,-1.94%,
COc1ccc(-n2c(SC)nc3sc4c(c3c2=O)CCN(C(C)=O)C4)cc1,1.77%,
CCN(CC)C(=O)CSc1nc2cc3c(cc2c(=O)n1CCCC(=O)NCc1ccc2c(c1)OCO2)OCO3,-2.8%,
COc1ccc(NC(=O)C2CCCN(S(=O)(=O)c3cccc4nonc34)C2)cc1Cl (configuration not stated),1.73%,
CCCNC(=O)CCn1nc(-c2ccccc2)c2ccccc2c1=O,2.39%,
Cc1ccc2sc(N(Cc3cccnc3)C(=O)C3COc4ccccc4O3)nc2c1C (configuration not stated),-0.437%,
COc1ccc(CNc2nc(-c3ccccc3)nn2C(=O)c2ccccc2OC)cc1,0.945%,
CCc1ccccc1NC(=O)c1ccc2nc(CCc3ccccc3)oc2c1,3.24%,
O=C1CC(c2nnc(Cc3ccc(Cl)cc3)o2)CN1c1ccccc1 (configuration not stated),2.11%,
NC(=O)C1CCN(C(=O)c2cccc(NC(=O)c3nsc4ccccc34)c2)CC1,-1.38%,
CCCCOC(=O)CSc1ncnc2sc3c(c12)CCC(C)C3 (configuration not stated),3.48%,
O=C(CCc1nc(CN2CCN(S(=O)(=O)c3ccc(Cl)cc3)CC2)no1)N1CCCCC1,1.11%,
CCOC(=O)c1c(C)[nH]c(C)c1S(=O)(=O)NCC(=O)NCc1cccc(C)c1,0.835%,
COc1ccc(-c2nc3sc(CCNC(=O)C(C)(C)C)c(C)n3n2)cc1,-2.83%,

Structure (SMILES),IkBa stabilization activation,Potency
CCOc1cccc2sc(N3CCN(C(=O)C4CC4)CC3)nc12,-4.76%,
Cc1c(-c2nc(-c3ccc4c(c3)OCO4)no2)nnn1-c1ccc(Br)cc1F,-3.96%,
Cc1cccc(CSc2ccc(-c3cccs3)nn2)c1,-2.49%,
OCc1cnc(SCc2ccc(F)cc2)n1Cc1ccc(F)cc1,1.24%,
Cc1ccc(Cn2c(CCCNC(=O)C3CCCCC3)nc3ccccc32)cc1,0.788%,
O=C1OC(C(=O)Nc2cccc(Br)c2)Cc2ccccc21 (configuration not stated),-0.928%,
Cc1ccc(S(=O)(=O)n2nc(-c3ccc(Cl)cc3)nc2NCc2ccccc2)cc1,1.79%,
CC1=C(c2ccc(C)c(C)c2)S(=O)(=O)NC1=NCc1ccccc1Cl,1.34%,
CCN(CC)c1ccc(NS(=O)(=O)c2cc(-c3cc(C)no3)ccc2C)c(C)c1,0.135%,
CCOC(=O)c1ccc(-c2ccc(/C=C(\C#N)C(=O)Nc3ccc(C)cc3)o2)cc1,-0.769%,
O=C(CC1Oc2ccccc2NC1=O)NCc1ccc(F)cc1 (configuration not stated),2.65%,
CC(=O)c1ccc(NC(=O)COc2ccccc2-c2nc(-c3ccccc3)no2)cc1,-2.41%,
CCN1CCN(CCCNC(=O)c2cnn(-c3ccc(C)cc3C)c2C2CCN(C(=O)OC(C)(C)C)CC2)CC1,1.54%,
Cc1cccc(Cn2c(=O)n(CCC(=O)NCCc3ccc(Cl)cc3)c(=O)c3sccc32)c1,0.608%,
Cc1cc(C)c2oc(C(=O)Nc3ccc(S(=O)(=O)N4CCCCCC4)cc3)cc(=O)c2c1,2.05%,
Cc1ccc(-c2nc(Cn3c(=O)cc(-c4ccccc4)c4c(C)nn(C)c43)c(C)o2)cc1,-0.408%,
COCC(C)NS(=O)(=O)c1ccc(N2CCCCS2(=O)=O)cc1 (configuration not stated),-0.0651%,
Cc1ccc(C)c(N2C(=O)N(Cc3c(F)cccc3Cl)c3ccccc3S2(=O)=O)c1,9.61%,
COc1ccc(-c2nn(CC(=O)NC3CCCC3)c3c2cnc2ccc(F)cc23)cc1,-3.12%,
CN(C)CCN(Cc1ccccc1)S(=O)(=O)c1csc(C(N)=O)c1,-0.756%,
COc1ccc(C2c3c(oc4ccccc4c3=O)C(=O)N2Cc2ccc3c(c2)OCO3)cc1 (configuration not stated),3.44%,
COc1ccc(CNC(=O)C(C)n2nc(C)c3c(C)n(-c4ccccc4)nc3c2=O)c(OC)c1 (configuration not stated),2.88%,
